# Source: PubChem BioAssay (NCATS)
# Values without a mark were called inactive. The rule behind the calls is not given here.
# System: HIV-1 nucleocapsid protein NCp7 (binding to TG oligonucleotide)
# Experiment: HIV Nucleocapsid (AID 346);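 note: potency is for inhibitors that block NC binding and lower polarization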
# Details: HIV-1 NC / fluorescein-TGTGTGTG probe, fluorescence polarization
# How it was run: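 Fluorescence polarization binding of 100 nM HIV-1 NC to 10 nM fluorescein-labelled TG4xF oligonucleotide. Buffer was Hepes pH 7.5 with 250mM NaCl, 1uM ZnCl2, TCEP and 2-mercaptoethanol. Compounds were incubated 1 hr at room temperature before the read.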
# Potency is the fitted concentration of half-maximal effect.
row,Structure (SMILES),Potency [µM]
1,CN1CCN(c2ccnc(-c3cccnc3)n2)CC1,> 20
2,Cn1c(=O)c(CCc2ccccc2)nc2cnc(Nc3ccccc3)nc21,> 20
3,Cc1cccc(CNc2ncncc2-c2cccnc2)c1,> 20
4,COc1cccc(Cn2c(=O)c(-c3ccc(Cl)cc3)nc3cnc(N(C)C)nc32)c1,> 20
5,CC(=O)N1CCC[C@@]2(CCN(C(=O)Nc3ccccc3)C2)C1,> 20
6,Clc1ccccc1-c1nccc(NCc2cccs2)n1,> 20
7,COc1ncc2nc(-c3cn(C)c4ccccc34)c(=O)n(CCC#N)c2n1,> 20
8,CN(C)c1ccc(-c2nccc(NCc3ccccc3)n2)cc1,> 20
9,COC(=O)N1CCC2(CCCN(c3ccncc3)C2)CC1,> 20
10,CC(=O)NCCNc1cc(-c2ccccc2C(F)(F)F)ncn1,> 20
11,CNc1nc(-c2cccc(C#N)c2)nc2ccccc12,> 20
12,Cn1cccc1C(=O)N1CCC2(CC1)CN(c1ccccn1)C2,> 20
13,CN1CCN(c2ncc3nc(-c4cccc(C#N)c4)c(=O)n(C)c3n2)CC1,> 20
14,COc1ccc2[nH]cc(CCNc3ccnc(-c4cccc(NS(C)(=O)=O)c4)n3)c2c1,> 20
15,Cc1cccc(CNc2nc(-c3cccnc3)nc3ccccc23)c1,> 20
16,O=C(Nc1cccc(F)c1)N1CCC2(CC1)CCN(C(=O)c1ccco1)CC2,> 20
